# In the library only some 3.7% were active in any assay of this set; here they are far more common.
# Tb PYK inh = T. brucei pyruvate kinase inhibition. Q57TT1. TbPYK enzyme, Kinase-Glo Plus ATP luminescence, 45 min. Potency, µM (top dose mostly 76.8 µM), for inactives: top-dose activity, negative = inhibition, usual class: inhibitors. actives 0.12% (n = 410,000). AID 624173; also: nearly all actives have a fitted effect of over 50% in size
#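 Luminescent Kinase-Glo Plus end-point after 45 min room-temperature reaction of T. brucei pyruvate kinase started with 130 uM ADP (final). Buffer TEA 50 mM pH 7.2 with KCl, MgCl2, BSA, Tween-20; titration-based qHTS with fitted concentration-effect curves.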
# FMDV inh = antivirals against foot and mouth disease virus; FMDV antiviral cell-based qHTS; Potency, µM (titrated, usually from 57.9 µM), for inactives: top-dose activity change, negative = inhibition, hits mostly inhibitors; actives 1.2% (n = 410,000); calls by dose curve; tested in HEK293T cells; also: read-out not given here; nearly all actives have a fitted effect of over 45% in size
# Sm TGR inh = S. mansoni TGR enzyme inhibition; AID 485364; actives 3% (n = 360,000); Potency, µM (top dose mostly 114 µM), for the others: top-dose activity change, negative = inhibition, hits mostly inhibitors; purified TGR, DTNB reduction, TNB absorbance 405 nm; also: nearly all actives have a fitted effect of over 60% in size
#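 TGR 20 nM + NADPH 100 uM (dispensed conc.), cpd preinc 15 min RT; start with NADPH (500 uM addition) then DTNB (15 mM addition). Kinetic TNB absorbance, 405 nm filter. Four-parameter Hill fit across titration.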
# RE007 growth inh = less growth of the S. pombe RE007 Vpr strain | S. pombe RE007 Vpr strain, BacTiter-Glo ATP luminescence, 24 h | Potency, µM (highest dose often 92.2 µM), without a hit: at the highest dose activity change, negative = less growth, most hits filed as inhibitors | actives 0.21% (n = 360,000); active = well fitted falling curve with a large enough effect; inconclusive = small, poorly fitted or top-dose-only effect; inactive = no such curve, though single readings can be large or run the other way; also: nearly all actives have a fitted effect of over 50% in size
#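 Fission yeast strain RE007, carrying one chromosomally integrated HIV-1 vpr copy, was seeded at OD 0.01 in PMG+AL medium with 23 nL pinned compound. After 24 h at 30 °C and 99% humidity, viability was read by BacTiter-Glo luminescence.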
# * = called active by the depositor; ? = inconclusive; . = no result given; [ ] = dose if it differs, or a comment. Unless noted, calls follow the shape of the dose curve; as a rule, active = well fitted curve in the direction sought with a large enough effect; inconclusive = small, poorly fitted or top-dose-only effect, or another doubt; inactive = no such curve, though single readings can be large; an effect the other way counts as inactive or inconclusive. % is scaled to controls: 0 for no effect and ±100 for the full control effect; potency is read from the fitted curve at half-maximal effect.
SMILES,Tb PYK inh,FMDV inh,Sm TGR inh,RE007 growth inh
CCc1ccc(CN(C(=O)c2nc(SC)ncc2Cl)C2CCS(=O)(=O)C2)cc1 (centres undefined),6%,-1%,-1%,.
Cc1cccc(N2CCN(C(=O)Cn3cccc3)CC2)c1C,-1%,-12%,50µM*,-7%
O=C(NCCN1CCC(n2c(=O)[nH]c3ccccc32)CC1)c1ccc(C(F)(F)F)cc1C(F)(F)F,-2%,20µM*,.,3%
c1ccc(C2c3[nH]c4ccccc4c3CCN2Cc2cccn2-c2ccccn2)nc1 (centres undefined),2%,-24%,50µM*,-6%
COc1ccc2[nH]cc(CC(N)C(=O)O)c2c1 (centres undefined),.,-12%,.,.
CCc1ccccc1NC(=O)CSc1ncccc1C(=O)O,0%,6%,0%,.
COc1cccc(CC2(CO)CCCN(Cc3ccccc3-c3ccco3)C2)c1 (centres undefined),0%,-30%,50µM*,-18%
COc1ccc(CN(C)C(C)C(=O)Nc2ccc([N+](=O)[O-])cc2Cl)cc1OC (centres undefined),-16%,?,-7%,.
COc1ccc([N+](=O)[O-])cc1Nc1c2ccccc2nc2ccccc12,-4%,32µM*,2%,-10%
COc1ccc(CNc2cccc3[nH]c(C(F)(F)F)nc23)cc1,-17%,-25%,32µM*,4%
O=C(O)/C=C/C(=O)NCCc1ccccc1,1%,-8%,-20%,-13%
O=C(CCS(=O)(=O)Cc1ccccc1)N1CCN(c2ccc([N+](=O)[O-])cc2)CC1,0%,?,25µM*,-2%
C=C[C@]1(C)C=C2CCC3[C@](C)(CCC[C@@]3(C)C(=O)O)C2CC1 (some centres undefined),-4%,-18%,-3%,-27%
CC1=CC(=O)c2ccccc2C1=O,1%,-13%,28µM*,-25%[18.4 µM]
N#Cc1nc(COc2cccc(Cl)c2)oc1NCCN1CCOCC1,1%,14%,35µM*,-9%
Nc1nc(N)c(N=Nc2ccc(C(=O)O)cc2)c(N)n1,-1%,-5%,-15%,.
O=C(NC(=S)Nc1cccc2cc(O)ccc12)c1ccco1,-1%,4%,10µM*,-15%
COc1cc(CN2CCC(C(=O)N3CCN(c4ccccc4F)CC3)CC2)cc(OC)c1O,-3%,41%,?,5%
Cc1csc(C(C)N(C)C(=O)c2cc(NC(=O)C3CCC3)c3c(c2)nc(-c2ccncc2)n3C)n1 (centres undefined),.,15%,.,.
C=CC[C@H](CC(=O)N(CCO)Cc1ccccc1)C(=O)NC[C@H](OC(=O)[C@@H](CC=C)Cc1ccc(F)cc1)c1ccccc1,-5%,35µM*,.,14%
O=C(NCCc1csc(-c2ccc(Cl)cc2)n1)c1cccs1,-4%,25µM*,0%,.
COc1ccc(CCNC(=O)CCN2C(=O)c3cccc4cccc(c34)C2=O)cc1OC,-3%,-12%,13%,1%
COc1cccc(CN2CCCC(c3nc(C)ncc3-c3ccc(F)cc3)C2)c1OC (centres undefined),.,-10%,.,.
Nc1ncnc(Sc2ccc(Cl)cc2)c1[N+](=O)[O-],-14%,?,?,-20%
CCc1ccc2ncc3c(-c4ccc(F)cc4)nn(CC(=O)NCc4ccccc4)c3c2c1,-3%,-9%,-2%,.
SMILES,Tb PYK inh,FMDV inh,Sm TGR inh,RE007 growth inh
Cc1ccc(N2C(=O)[C@@H]3C(c4cccnc4)=NO[C@@H]3C2=O)cc1,-3%,-10%,7.9µM*,?
Cc1ccccc1NS(=O)(=O)c1ccc2[nH]cc(C(=O)NCCc3ccccc3)c(=O)c2c1,3%,-1%,7%,.
COc1ccc(C2=NN(C(=O)c3ccco3)C(c3cc4ccccc4nc3Cl)C2)cc1 (centres undefined),-7%,-17%,45µM*,-1%
Cc1ccc2nc(NC(=O)c3nc(SCc4ccccc4C)ncc3Cl)sc2c1,-5%,6%,0%,.
COc1ccc(CNC(=O)c2cc3ccccn3n2)c(OC)c1,-1%,29%,0%,.
COc1ccc2nc(C)cc(Sc3nc4ccccc4s3)c2c1,-27%,16µM*,-19%,2%
COc1ccc(C(=O)CCN2CCCCCC2)cc1,0%,-19%,18%,7.1µM*
Cc1cccc(-c2oc3ccccc3c2C#CCCO)c1,4%,-8%,16µM*,-6%
Cc1ccc(NC(=S)N/N=C/c2ccc([N+](=O)[O-])s2)cc1,-1%,?,?,-27%
O=C(c1cccc(F)c1)N(Cc1cc2cc3c(cc2nc1N1CCOCC1)CCC3)CC1CCCO1 (centres undefined),.,-14%,.,.
Cc1ccc(N2CCn3c2nc2c3c(=O)n(Cc3cccc(Cl)c3)c(=O)n2C)cc1C,2%,4%,-7%,.
Nc1cccc2nc3ccccc3cc12,-12%,-14%,-2%,-10%[18.4 µM]
CCCN(Cc1cccs1)C(=O)Nc1ccc(Br)cc1F,4%,-29%,1%,.
Cc1c(Cl)cccc1N1C(=O)CC(N(O)c2ccccc2)C1=O (centres undefined),1%,-2%,13µM*,-6%
Cc1cccc(C(=O)N2c3ncnn3C3(CCCCC3)[C@@H]3CCCC[C@@H]32)c1,-4%,0%,5%,.
COc1cc(/C=C2\SC(=S)N(CCC(=O)N3CCCCC3)C2=O)cc(OC)c1OC,0%,28µM*,-2%,-2%
CC(=O)n1cc([C@@H]2C=C(C(=O)NCc3ccccc3)O[C@H](OCc3ccc(CO)cc3)C2)c2ccccc21,-19%,-24%,50µM*,7%
Cc1ccc(CNS(=O)(=O)c2c(C(=O)N3CCCCC3)c(C)n(C)c2C)o1,3%,32%,35µM*,4%
Fc1ccc(N2CCN(c3nc4ccccc4c4nc(-c5cccnc5)nn34)CC2)cc1,-4%,-21%,53%,.
Cc1ccccc1N1C(=O)C(Cl)=C(N2CCOCC2)C1=O,4%,1%,-6%,8%
COc1ccc(N2CCN(C(=O)C3CCN(Cc4nc(-c5ccc(Cl)cc5)oc4C)CC3)CC2)cc1,3%,-16%,-15%,.
Cc1ccc(C(=O)N2CCN(c3ccc(NC(=O)c4ccc5c(c4)OCCO5)cc3)CC2)cc1,-2%,14µM*,9%,-4%
COCCCNC(=O)c1ccc2c3c(onc13)-c1ccccc1C2=O,4%,-104%,0%,-26%
O=C1C=CC(=O)N1CCCCCCN1C(=O)C=CC1=O,10µM*,40µM*,-9%,8.9µM*
COc1cccc(CN2C(=O)c3ccccc3Sc3ccc(C(=O)N(C)Cc4ccccc4)cc32)c1,2%,8%,7%,.
COc1ccccc1C1CN(CCNC(=O)c2ccccc2Cl)Cc2ccccc2O1 (centres undefined),.,8%,.,.
COC(=O)c1scc(C)c1NC(=O)/C=C/C(=O)O,-5%,-3%,1.4µM*,6%
O=C(CCl)c1ccc2[nH]c(=O)oc2c1,-1%,?,11µM*,-6%
S=c1nc(-c2ccccc2)n(CCCn2ccnc2)c2c1CCCC2,2%,-23%,45µM*,-2%
